Calls of active or inactive are those of the source. How the source made its calls: active means hit-call score of the fitted dose curve at least 0.9, where 1 is the maximum; inactive means score below 0.9.
Assays:
Details in all cases: mRNA level, 48 h; actives raise or lower the signal
CYP2C9 (gene 1559) = test: LTEA_HepaRG_CYP2C9: Life Technologies and Expression Analysis (LTEA) Assay for CYP2C9 using HepaRG (AID 2283484)
In short: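 HepaRG, 48 h dosing, 8-pt half-log series, top 100 uM, 0.5% DMSO vehicle. Read-out: CYP2C9 transcript by TaqMan qRT-PCR, housekeeping-normalized (ACTB/GAPDH/POLR2A). Gain or loss fitted vs DMSO baseline.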

CYP2E1 (gene 1571) = test: LTEA_HepaRG_CYP2E1: Life Technologies and Expression Analysis (LTEA) Assay for CYP2E1 using HepaRG (AID 2283485)
In short: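 Readout is qRT-PCR of CYP2E1 mRNA, normalized to three housekeeping genes and fitted bidirectionally against 0.5% DMSO. HepaRG cells were dosed 48 h at eight concentrations, highest 100 uM with half-log dilutions.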

CYP4A11 (gene 1579) = test: LTEA_HepaRG_CYP4A11: Life Technologies and Expression Analysis (LTEA) Assay for CYP4A11 using HepaRG (AID 2283486)
In short: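 Differentiated HepaRG cells, 48 h after plating, exposed in duplicate for 48 h to 8 half-log concentrations up to 100 uM in 0.5% DMSO in serum-free induction medium. CYP4A11 mRNA measured by TaqMan qRT-PCR, normalized to ACTB, GAPDH and POLR2A.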

[1] = read-out: DNA damage-inducible transcript 3 (DDIT3), DDIT3 (gene 1649); test: LTEA_HepaRG_DDIT3: Life Technologies and Expression Analysis (LTEA) Assay for DNA damage-inducible transcript 3 (DDIT3) using HepaRG (AID 2283488)
In short: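 Cells are human HepaRG liver cells treated for 48 h with eight half-log concentrations up to 100 uM in 0.5% DMSO. Transcript levels come from qRT-PCR normalized to three housekeeping genes, with activity fitted in both directions relative to vehicle.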

[2] = read-out: Pro-epidermal growth factor (Homo sapiens) (UniProt P01133); test: LTEA_HepaRG_EGF: Life Technologies and Expression Analysis (LTEA) Assay for Epidermal growth factor (EGF) using HepaRG (AID 2283489)
In short: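 HepaRG cells (~100,000/well, 48 h pre-culture) exposed in duplicate for 48 h in serum-free induction medium to 8 half-log concentrations up to 100 uM in 0.5% DMSO. EGF mRNA by qRT-PCR, normalized to ACTB/GAPDH/POLR2A; bidirectional fit versus DMSO.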

[3] = read-out: Early growth response protein 1 (EGR1) transcription factor, EGR1 (gene 1958); test: LTEA_HepaRG_EGR1: Life Technologies and Expression Analysis (LTEA) Assay for Early growth response protein 1 (EGR1) transcription factor using HepaRG (AID 2283490)
In short: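 HepaRG, 48 h exposure, 8-pt half-log series from 100 uM, 0.5% DMSO vehicle; EGR1 transcript by TaqMan qRT-PCR (Fluidigm array), housekeeping-normalized; bidirectional fit relative to DMSO baseline.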

[4] = read-out: Ezrin (EZR), EZR (gene 7430); test: LTEA_HepaRG_EZR: Life Technologies and Expression Analysis (LTEA) Assay for Ezrin (EZR) using HepaRG (AID 2283491)
In short: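 Read-out is EZR transcript level by qRT-PCR, normalized to three housekeeping genes and fitted bidirectionally against the DMSO control. Human HepaRG cells received test chemicals for 48 h at eight half-log concentrations up to 100 uM in 0.5% DMSO.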

CYP3A5 (gene 1577) = test: LTEA_HepaRG_CYP3A5: Life Technologies and Expression Analysis (LTEA) Assay for CYP3A5 using HepaRG (AID 2283493)
In short: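 Human HepaRG hepatic cells receive 48 h chemical treatment at eight concentrations (half-log steps from 100 uM) in 0.5% DMSO. Expression of CYP3A5 is quantified by Fluidigm qRT-PCR and normalized to three reference genes.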

[5] = read-out: Fatty Acid-Binding Protein 1 (FABP1), FABP1 (gene 2168); test: LTEA_HepaRG_FABP1: Life Technologies and Expression Analysis (LTEA) Assay for Fatty Acid-Binding Protein 1 (FABP1) using HepaRG (AID 2283494)
In short: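 qRT-PCR readout of FABP1 transcript (normalized to three housekeeping genes) after 48 h chemical exposure of HepaRG cells; eight concentrations, half-log steps, max 100 uM, 0.5% DMSO vehicle; gain or loss fitted relative to DMSO baseline.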

[6] = read-out: Cytochrome P450 4A22 (Homo sapiens) (UniProt Q5TCH4); test: LTEA_HepaRG_CYP4A22: Life Technologies and Expression Analysis (LTEA) Assay for Cytochrome P450 4A22 (CYP4A22) using HepaRG (AID 2283495)
In short: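 Differentiated HepaRG cells in serum-free induction medium exposed 48 h in duplicate to eight half-log concentrations up to 100 uM in 0.5% DMSO. CYP4A22 mRNA quantified by TaqMan qRT-PCR, normalized to ACTB, GAPDH and POLR2A; bidirectional fit versus DMSO.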

[7] = read-out: Cytochrome P450 7A1 (Homo sapiens) (UniProt P22680); test: LTEA_HepaRG_CYP7A1: Life Technologies and Expression Analysis (LTEA) Assay for Cytochrome P450 7A1 (CYP7A1) using HepaRG (AID 2283496)
In short: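 HepaRG, 48 h exposure, 8-pt half-log series from 100 uM, 0.5% DMSO vehicle, duplicates. Readout: TaqMan qRT-PCR mRNA vs three housekeeping genes; bidirectional curve fit against DMSO baseline.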

[8] = read-out: Glutathione S-Transferase (GSTA2), GSTA2 (gene 2939); test: LTEA_HepaRG_GSTA2: Life Technologies and Expression Analysis (LTEA) Assay for Glutathione S-Transferase (GSTA2) using HepaRG (AID 2283497)
In short: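 qRT-PCR readout of GSTA2 transcript, normalized to three housekeeping genes, fitted bidirectionally against 0.5% DMSO baseline. Differentiated HepaRG cells received compound for 48 h at 8 concentrations (top 100 uM, half-log steps).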

[9] = read-out: Glutamate-cysteine ligase catalytic (GCLC), GCLC (gene 2729); test: LTEA_HepaRG_GCLC: Life Technologies and Expression Analysis (LTEA) Assay for Glutamate-cysteine ligase catalytic (GCLC) using HepaRG (AID 2283498)
In short: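 HepaRG, 48 h exposure, 8-pt half-log series from 100 uM, 0.5% DMSO vehicle; TaqMan qRT-PCR for GCLC mRNA, housekeeping-normalized; bidirectional curve fit vs DMSO baseline.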

[10] = read-out: growth arrest and DNA damage 45 (GADD45G), GADD45G (gene 10912); test: LTEA_HepaRG_GADD45G: Life Technologies and Expression Analysis (LTEA) Assay for growth arrest and DNA damage 45 (GADD45G) using HepaRG (AID 2283499)
In short: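 Differentiated human HepaRG cells, 48 h post-plating, exposed 48 h in serum-free induction medium to 8 half-log concentrations (top 100 uM, 0.5% DMSO) in duplicate. GADD45G mRNA measured by Fluidigm TaqMan qRT-PCR, normalized to ACTB, GAPDH, POLR2A; bidirectional fit versus DMSO.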

[11] = read-out: Glutamate-cysteine ligase regulatory (GCLM), GCLM (gene 2730); test: LTEA_HepaRG_GCLM: Life Technologies and Expression Analysis (LTEA) Assay for Glutamate-cysteine ligase regulatory (GCLM) using HepaRG (AID 2283500)
In short: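 Endpoint is GCLM transcript level by qRT-PCR, normalized to three housekeeping genes, after 48 h chemical exposure of human HepaRG cells (0.5% DMSO vehicle, top 100 uM, half-log dilutions). Fitting was bidirectional relative to DMSO.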

[12] = read-out: Glutathione S-transferase M3 (GSTM3), GSTM3 (gene 2947); test: LTEA_HepaRG_GSTM3: Life Technologies and Expression Analysis (LTEA) Assay for Glutathione S-transferase M3 (GSTM3) using HepaRG (AID 2283501)
In short: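 Differentiated human HepaRG cells were exposed in duplicate for 48 h in serum-free induction medium, 8 points from 100 uM top in half-log steps, 0.5% DMSO. GSTM3 mRNA was measured by TaqMan qRT-PCR, normalized to ACTB, GAPDH and POLR2A; bidirectional fit versus DMSO.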

[13] = read-out: Heat shock 70 kDa protein 1 (HSPA1A), gene 3303; test: LTEA_HepaRG_HSPA1A: Life Technologies and Expression Analysis (LTEA) Assay for Heat shock 70 kDa protein 1 (HSPA1A) using HepaRG (AID 2283502)
In short: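 Cells were plated and cultured for 48 h, then switched to serum-free induction medium. Chemicals were added at eight half-log concentrations up to 100 uM for 48 h. RNA was then isolated and HSPA1A measured by qRT-PCR with bidirectional curve fitting against DMSO.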

[14] = read-out: Cytochrome P450 3A4 (Homo sapiens) (UniProt P08684); test: LTEA_HepaRG_CYP3A4: Life Technologies and Expression Analysis (LTEA) Assay for CYP3A4 using HepaRG (AID 2283487)
In short: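 HepaRG, 48 h exposure, 8-pt CRC from 100 uM (half-log), 0.5% DMSO, duplicates; serum-free induction medium. Readout: CYP3A4 mRNA, qRT-PCR, ACTB/GAPDH/POLR2A normalization. Bidirectional fit vs DMSO.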

[15] = read-out: Cytochrome P450 3A7 (Homo sapiens) (UniProt P24462); test: LTEA_HepaRG_CYP3A7: Life Technologies and Expression Analysis (LTEA) Assay for CYP3A7 using HepaRG (AID 2283492)
In short: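 Differentiated HepaRG cells in serum-free induction medium exposed 48 h in duplicate to 8-point half-log series from 100 uM top in 0.5% DMSO. CYP3A7 mRNA by qRT-PCR, normalized to ACTB/GAPDH/POLR2A, bidirectional fit versus DMSO.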

[16] = read-out: Hypoxia-inducible factor 1-alpha (Homo sapiens) (UniProt Q16665); test: LTEA_HepaRG_HIF1A: Life Technologies and Expression Analysis (LTEA) Assay for Hypoxia-inducible factor 1 (HIF1A) Trancription factor using HepaRG (AID 2283503)
In short: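 HIF1A transcript level read by qRT-PCR (ACTB, GAPDH, POLR2A normalization) after 48 h chemical exposure of HepaRG cultures. Eight half-log concentrations, top 100 uM, 0.5% DMSO vehicle, duplicates; bidirectional curve fit against DMSO baseline.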

Measured: AC50

Cytochrome P450 3A4 (Homo sapiens), sequence (P08684 whole entry, looked up): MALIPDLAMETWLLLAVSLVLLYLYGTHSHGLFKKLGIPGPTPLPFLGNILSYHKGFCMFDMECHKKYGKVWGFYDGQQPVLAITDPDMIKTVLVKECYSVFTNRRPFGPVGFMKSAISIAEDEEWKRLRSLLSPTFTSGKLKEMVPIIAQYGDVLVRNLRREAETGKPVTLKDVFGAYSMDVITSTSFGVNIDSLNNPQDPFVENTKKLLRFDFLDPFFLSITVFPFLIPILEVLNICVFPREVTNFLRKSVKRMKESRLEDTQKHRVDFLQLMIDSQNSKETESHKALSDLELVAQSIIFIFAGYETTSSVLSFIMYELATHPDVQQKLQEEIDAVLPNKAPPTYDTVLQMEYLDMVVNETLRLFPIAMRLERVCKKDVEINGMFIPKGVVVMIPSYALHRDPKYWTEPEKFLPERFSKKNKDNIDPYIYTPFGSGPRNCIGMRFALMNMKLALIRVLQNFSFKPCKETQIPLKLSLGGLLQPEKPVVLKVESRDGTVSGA
Hypoxia-inducible factor 1-alpha (Homo sapiens), sequence (Q16665 whole entry, looked up): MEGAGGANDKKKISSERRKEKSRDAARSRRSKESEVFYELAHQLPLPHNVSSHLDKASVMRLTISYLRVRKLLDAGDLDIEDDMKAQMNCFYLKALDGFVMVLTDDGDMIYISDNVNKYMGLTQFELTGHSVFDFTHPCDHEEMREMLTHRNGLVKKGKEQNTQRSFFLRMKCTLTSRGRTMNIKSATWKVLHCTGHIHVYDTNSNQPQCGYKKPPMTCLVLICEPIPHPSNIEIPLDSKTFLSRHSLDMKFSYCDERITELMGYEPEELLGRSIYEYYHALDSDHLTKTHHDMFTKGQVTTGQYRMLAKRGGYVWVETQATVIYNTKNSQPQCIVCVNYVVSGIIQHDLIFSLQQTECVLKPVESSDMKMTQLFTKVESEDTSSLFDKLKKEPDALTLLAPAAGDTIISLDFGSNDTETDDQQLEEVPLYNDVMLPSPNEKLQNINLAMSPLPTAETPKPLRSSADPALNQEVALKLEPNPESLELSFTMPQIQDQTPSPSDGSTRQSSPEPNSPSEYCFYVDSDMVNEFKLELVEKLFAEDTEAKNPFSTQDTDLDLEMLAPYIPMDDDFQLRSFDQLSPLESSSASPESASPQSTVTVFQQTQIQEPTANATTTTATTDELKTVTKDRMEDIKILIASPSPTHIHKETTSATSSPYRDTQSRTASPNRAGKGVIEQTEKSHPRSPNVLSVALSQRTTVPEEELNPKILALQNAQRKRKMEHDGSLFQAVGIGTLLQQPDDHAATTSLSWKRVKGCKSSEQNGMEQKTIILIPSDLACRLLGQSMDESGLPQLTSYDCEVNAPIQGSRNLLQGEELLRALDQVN
Cytochrome P450 3A7 (Homo sapiens), sequence (P24462 whole entry, looked up): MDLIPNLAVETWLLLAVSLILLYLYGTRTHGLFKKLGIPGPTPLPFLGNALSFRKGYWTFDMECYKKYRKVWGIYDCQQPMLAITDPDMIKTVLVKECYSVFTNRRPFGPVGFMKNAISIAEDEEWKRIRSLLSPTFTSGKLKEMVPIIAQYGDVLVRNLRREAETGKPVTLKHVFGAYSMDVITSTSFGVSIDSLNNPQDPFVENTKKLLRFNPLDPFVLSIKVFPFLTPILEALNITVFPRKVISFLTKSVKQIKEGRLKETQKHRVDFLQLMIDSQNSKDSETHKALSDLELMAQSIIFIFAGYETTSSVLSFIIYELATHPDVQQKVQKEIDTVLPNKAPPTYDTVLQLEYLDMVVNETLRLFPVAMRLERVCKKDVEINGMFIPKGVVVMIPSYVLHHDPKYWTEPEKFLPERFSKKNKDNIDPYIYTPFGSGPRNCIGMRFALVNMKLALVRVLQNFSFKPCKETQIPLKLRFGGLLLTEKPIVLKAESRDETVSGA

Cn1cnc([N+](=O)[O-])c1Sc1ncnc2nc[nH]c12
inactive: [2] | [4] | CYP3A5 (gene 1577) | [9] | [11] | [12] | [13]
active: CYP2C9 (gene 1559) 9.87 µM | CYP2E1 (gene 1571) 1.45 µM | CYP4A11 (gene 1579) 0.324 µM | [1] 9.59 µM | [3] 13 µM | [5] 27 µM | [6] 0.238 µM | [7] 2.09 µM | [8] 1.35 µM | [10] 1.11 µM

On1ccccc1=S
not listed: [2] | [6] | [7]
inactive: all other assays above

CCCCC(CC)COC(=O)CCCCCCCCC(=O)OCC(CC)CCCC (centres undefined)
inactive: all assays above

CC(C)c1cccc(C(C)C)c1N1C(=O)c2ccc(O)cc2C1=O
active: CYP2E1 (gene 1571) 89.7 µM | CYP4A11 (gene 1579) 72 µM | [14] 11.6 µM | [1] 74.9 µM | [3] 86.2 µM | [15] 87.9 µM | [5] 77.7 µM | [6] 72 µM | [7] 93.3 µM
inactive: all other assays above
